26 compounds from PubChem BioAssay (Tox21) can be followed below.

Molecules are shown by their SMILES. Where “and” joins values, the source holds several entries; their conditions need not be identical. Identical values can stand only once. A number with no mark means an inactive call. Inconclusive results are not listed. Calls of active or inactive are those of the source. Calls come from the whole dose curve; as a rule, active = well fitted curve in the direction sought with a large enough effect in the repeat runs; inconclusive = weak or mixed curves; inactive = no such curve, though single readings can be large; an effect the other way counts as inactive or inconclusive.

The nature of assay [1]: A CellTox Green Cytotoxicity Assay to monitor cytotoxicity in HepG2 cells - 0 hour (AID 1224882). Note: nearly all actives have a fitted effect of over 35% in size. The method, boiled down:
(§1)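 Read-out is fluorescence of a cyanine dye excluded from live cells that stains DNA of dead HepG2 cells, with signal proportional to cytotoxicity. Plates were read at 0, 8, 16, 24, 32 and 40 h after compound addition.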

Assay [2] can be described thus: A CellTox Green Cytotoxicity Assay to monitor cytotoxicity in HepG2 cells - 32 hour (AID 1224883). Note: nearly all actives have a fitted effect of over 50% in size. Note: potency is the fitted concentration of half-maximal effect. The method, boiled down:
as §1

A short description of assay [3]: A CellTox Green Cytotoxicity Assay to monitor cytotoxicity in HEK293 cells - 8 hour (AID 1224884). Note: nearly all actives have a fitted effect of over 35% in size. Note: potency is the fitted concentration of half-maximal effect. Put shortly: (§2)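 Nonlytic real-time cytotoxicity: HEK293 + CellTox Green reagent plated, 5 h preincubation, pintool compound addition (23 nL in DMSO), 37 C for 40 h, fluorescence measured at successive time points.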
Assay [4] can be described thus: qHTS RealTime-Glo MT Cell Viability Assay in HepG2 cells - 16 hour (AID 1224885). Note: nearly all actives have a fitted effect of over 50% in size. Note: potency is the fitted concentration of half-maximal effect. Put shortly: (§3)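 HepG2 cells (600/well) were dispensed with RealTime-Glo reagents, incubated 5 h at 37 °C, then treated with compounds in DMSO for up to 40 h. Nonlytic NanoLuc luminescence reflecting viable cells was read at each stated time point.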
Assay [5] is described as follows: qHTS RealTime-Glo MT Cell Viability Assay in HEK293 cells - 24 hour (AID 1224886). For activity change, negative = cytotoxicity: top concentration of the series differs between compounds. Note: nearly all actives have a fitted effect of over 50% in size. Note: potency is the fitted concentration of half-maximal effect. Put shortly:
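HEK293 cells seeded with NanoLuc/prosubstrate reagent, rested 5 h at 37 C, then dosed and kept at 37 C up to 40 h. Nonlytic real-time luminescence from viable cells read at 0, 8, 16, 24, 32 and 40 h.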
In general terms: qHTS replaces the single test concentration by a dilution series.

Assay [6] can be described thus: qHTS RealTime-Glo MT Cell Viability Assay in HEK293 cells - 8 hour (AID 1224887). For activity change, negative = cytotoxicity: top concentration of the series differs between compounds. Note: nearly all actives have a fitted effect of over 50% in size. Note: potency is the fitted concentration of half-maximal effect. The method, boiled down:
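Cells were seeded together with NanoLuc luciferase and a prosubstrate that viable cells reduce to a luciferase substrate. After a 5 h incubation at 37 C/5% CO2, compounds were added and luminescence was measured repeatedly during 40 h of treatment.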

A short description of assay [7]: A CellTox Green Cytotoxicity Assay to monitor cytotoxicity in HEK293 cells - 16 hour (AID 1224888). Note: nearly all actives have a fitted effect of over 35% in size. Note: potency is the fitted concentration of half-maximal effect. The method, boiled down: as §2
A short description of assay [8]: qHTS RealTime-Glo MT Cell Viability Assay in HepG2 cells - 0 hour (AID 1224889). Note: nearly all actives have a fitted effect of over 50% in size. Note: potency is the fitted concentration of half-maximal effect. The method, boiled down:
as §3

Assay [9] is described as follows: A CellTox Green Cytotoxicity Assay to monitor cytotoxicity in HepG2 cells - 8 hour (AID 1224890). Note: nearly all actives have a fitted effect of over 45% in size. Note: potency is the fitted concentration of half-maximal effect. The method, boiled down: as §1
Assay [10] can be described thus: A CellTox Green Cytotoxicity Assay to monitor cytotoxicity in HEK293 cells - 32 hour (AID 1224881). Note: nearly all actives have a fitted effect of over 40% in size. The method, boiled down: as §2
% is set by controls: 0 for no effect and ±100 for the full control effect.

As to `COc1ccc2c3c1O[C@H]1[C@H](O)CC[C@H]4[C@@H](C2)N(C)CC[C@@]341`, the Potency result in [1], in [2], in [3], in [4], in assay [5] and in [6] was “inactive” throughout. Besides, the Potency entry in assay [7], in assay [8] and in assay [9] was “inactive” each time.

For the compound `Nc1ccc(N=Nc2ccccc2)cc1`, the Potency entry in [10], in [1], in [3], in [7], in [8] and in assay [9] was “inactive” in each case.

As for `CCC[CH2][Sn]([CH2]CCC)([CH2]CCC)[O][Sn]([CH2]CCC)([CH2]CCC)[CH2]CCC`, the cytotoxicity in assay [1] was 5.3% [at 6.97 µM]. The Potency is 0.537 µM (active) in assay [2]; 2.14 µM (active) in assay [3]; 0.676 µM (active) in assay [4]; 0.191 µM (active) in [5]; 0.269 µM (active) in [6]; 1.7 µM (active) in assay [7]. In addition, in assay [9], the Potency is 0.676 µM (active). Besides, the activity change, negative = cytotoxicity in assay [8] is 23.4% [at 6.97 µM].

Regarding `Nc1cc(Cl)ccc1Cl`, the Potency result in assay [1], in [2], in assay [3], in assay [4], in assay [5] and in [6] was “inactive” in each case. Besides, the Potency result in [7], in [8] and in [9] was “inactive” in each case.

With `CCCCC/C=C\C/C=C\C/C=C\C/C=C\CCCC(=O)NCC(=O)O`, the Potency entry in assay [1], in assay [2], in [3], in assay [4], in assay [5] and in [6] was “inactive” each time. For the same compound, the Potency entry in assay [7], in [8] and in assay [9] was “inactive” each time.

Take `O=[N+]([O-])[O-].[Tl+]`: the Potency result in [1], in [2], in [3], in assay [4], in assay [5] and in [6] was “inactive” throughout. The Potency entry in assay [7], in assay [8] and in assay [9] was “inactive” in each case.

For the compound `O=C1C(Cl)=C(Cl)C(=O)C(Cl)=C1Cl`, the Potency result in assay [1], in assay [3] and in assay [7] was “inactive” each time. Besides, the Potency in assay [2] is 21.8 µM (active) and 19.5 µM (active); in [5] it was 24.5 µM (active) and 21.9 µM (active); in [6], 21.8 µM (active); in assay [8] it was 9.74 µM (active) and 12.3 µM (active); in assay [9], 21.9 µM (active).

For the compound `[O]=[Cr](=[O])([OH])[O][Cr](=[O])(=[O])[OH]`, the Potency entry in [1], in assay [3], in assay [7], in assay [8] and in assay [9] was “inactive” each time. The Potency in assay [2] was 12.4 µM (active); in assay [5], 12.4 µM (active) and 6.9 µM (active).

Turning to `Cc1c([N+](=O)[O-])cc2c(c1[N+](=O)[O-])C(C)(C)CC2(C)C`, the Potency result in [1], in [2], in [4], in assay [5], in [6] and in assay [8] was “inactive” each time. Besides, the Potency entry in [9] is “inactive”.

With `CC(=O)[O-].CC(=O)[O-].O.O.O.[Pb+2]`, the Potency entry in assay [1], in [3], in [4], in assay [6], in assay [7] and in [8] was “inactive” in each case. In assay [9], the Potency result was “inactive”.

On to `O=S1(=O)OCC2C(CO1)C1(Cl)C(Cl)=C(Cl)C2(Cl)C1(Cl)Cl` (stereo unspecified), for which the Potency result in assay [1], in [3], in assay [7], in assay [8] and in assay [9] was “inactive” throughout. The Potency in assay [5] is 19.5 µM (active).

With `Oc1ccc([C@H]2CNCc3c2ccc(O)c3O)cc1O`, the Potency in [2], in assay [3], in assay [7] and in [9] was 26.8 µM (active) each time. Moreover, the Potency entry in assay [5] and in assay [8] was “inactive” in each case.

On to `CCN1CCC2(CC1)COc1cc3c(cc12)N(C(=O)c1ccc(-c2ccc(-c4nnc(C)o4)cc2C)cc1)CC3`, for which the Potency result in [1] is “inactive”. The Potency is 45.2 µM (active) in assay [2]; 50.7 µM (active) in assay [3]; 45.2 µM (active) in assay [4]; 12.7 µM (active) in assay [5]; 20.2 µM (active) in assay [6]; 20.2 µM (active) in assay [8]. Besides, the Potency in [9] is 50.7 µM (active).

For the compound `O=[N+]([O-])C(Br)Br`, the Potency entry in assay [1], in assay [3], in [4], in assay [8] and in assay [9] was “inactive” throughout. In addition, the Potency in assay [5] was 55 µM (active).

Consider `Nc1ccc(Cl)cc1C(=O)c1ccccc1F`, for which the Potency result in assay [1], in assay [3], in [4], in assay [5], in [6] and in assay [7] was “inactive” in each case. The Potency entry in [8] and in assay [9] was “inactive” throughout.

On to `CO/N=C(/C1=NOCCO1)c1ccccc1Oc1ncnc(Oc2ccccc2Cl)c1F`, for which the Potency entry in assay [1], in assay [2], in [3], in [5], in assay [6] and in assay [7] was “inactive” in each case. In addition, the Potency result in assay [8] and in assay [9] was “inactive” in each case.

In the case of `c1ccc(Nc2ccc(Nc3ccccc3)cc2)cc1`, the Potency result in [1], in assay [2], in [4], in assay [8] and in assay [9] was “inactive” throughout. The Potency in [5] is 21.8 µM (active); in assay [6] it was 15.4 µM (active).

Turning to `Cc1ccc2cc3c(ccc4ccccc43)c3c2c1CC3`, the Potency result in assay [1], in [3], in assay [4], in [5], in assay [6] and in assay [8] was “inactive” in each case. Further, the Potency result in [9] was “inactive”. The Potency in [2] was 6.93 µM (active).

For the compound `CNC(=O)Oc1cc(C)cc(C(C)C)c1`, the Potency result in assay [1], in assay [3], in assay [4], in assay [5], in [6] and in assay [7] was “inactive” each time. Moreover, the Potency result in assay [8] and in assay [9] was “inactive” in each case.

On to `O.O.O.O.O.O.O.O=S(=O)([O-])[O-].[Co+2]`, for which the Potency result in assay [1], in assay [2], in assay [3], in [4], in [5] and in assay [6] was “inactive” each time. Also, the Potency result in assay [7] and in assay [9] was “inactive” in each case.

With `CCOP(=O)(OCC)Oc1nc(Cl)c(Cl)cc1Cl`, the Potency result in assay [1], in [3], in assay [4], in [5], in [6] and in [7] was “inactive” in each case. Further, the Potency result in [8] and in assay [9] was “inactive” throughout.

`O=C(Nc1ccc(F)cc1F)c1cccnc1Oc1cccc(C(F)(F)F)c1`: the Potency entry in assay [1], in assay [2], in assay [4], in assay [5], in [6] and in assay [7] was “inactive” in each case. The Potency entry in assay [8] and in assay [9] was “inactive” each time.

On to `CC1(C)C(C=C(Cl)Cl)C1C(=O)OC(C#N)c1ccc(F)c(Oc2ccccc2)c1` (stereo unspecified), for which the Potency result in assay [1], in [2], in assay [3], in assay [5], in assay [7] and in [8] was “inactive” each time. Moreover, the Potency entry in assay [9] is “inactive”.

With `C[C@H]1[C@H](c2ccc(Cl)cc2)SC(=O)N1C(=O)NC1CCCCC1`, the Potency result in assay [1], in assay [2], in assay [4], in assay [7], in assay [8] and in assay [9] was “inactive” each time. The Potency in [5] was 43.6 µM (active); in assay [6], 38.9 µM (active).

As to `Cc1cc2c3c(c1)C(c1ccccc1)=N[C@@H](NC(=O)c1ccncc1)C(=O)N3CC2`, the Potency entry in assay [1], in assay [3], in assay [4], in assay [5], in [6] and in [7] was “inactive” in each case. For the same compound, in assay [9], the Potency entry was “inactive”.

For `CCc1cccc(C)c1N(C(=O)CCl)[C@@H](C)COC`, the Potency entry in assay [1], in assay [5], in assay [6] and in assay [8] was “inactive” each time. In addition, the Potency in assay [2] was 43.6 µM (active).
